aSyn UTR act: Activators via SNCA 5'UTR binding, MLPCN | alpha-synuclein 5'UTR reporter, activators screen | activity score, % (tested at 7.5 µM), hits read low | 7.1% of 300,000 active; in the data active means activity score below about -60%
Each line names hits and unclear results; the compound was inactive in the other large screens. The list is a sample of the results.

COc1ccc(O)c(/C=C(\C#N)C(=O)Nc2cccnc2)c1	aSyn UTR act -80
O=C(CSC(=S)N1CCOCC1)c1cc2ccccc2oc1=O	aSyn UTR act -63
Cc1ccsc1/C=N/NC(=O)c1ccco1	aSyn UTR act -81
CCN(CC)c1nc(C)nc2c1cnn2CCc1ccccc1	aSyn UTR act -185
CCCc1n[nH]c2c1/C(=N/O)CC(c1ccccc1)C2 (configuration not stated)	none
CCN(CC)S(=O)(=O)c1ccc(NC(=O)c2ccccn2)cc1	aSyn UTR act -119.9
Nc1c(C(=O)N/N=C/c2ccccc2)cnn1-c1ccccc1	aSyn UTR act -107.7
CCCc1nc2oc3ccccc3c(=O)c2c(=O)n1-c1ccc(C)cc1	aSyn UTR act -84
COc1cccc(C(=O)Nc2ccc(-c3nc4ccccc4o3)c(O)c2)c1	aSyn UTR act -115
Clc1nc(-c2ccccn2)nc2scc(-c3ccccc3)c12	aSyn UTR act -206
Cc1cc(NC(=S)NC(=O)C2CC2)ccc1Br	aSyn UTR act -114
Cc1ccc(C=Nc2ccc(N(C)C)cc2)o1	aSyn UTR act -139
Cc1cc2nc(N3CCN(C(=O)c4ccco4)CC3)sc2cc1C	aSyn UTR act -129
O=C(Nc1ccc([N+](=O)[O-])cc1)Nc1nc(-c2ccc(Cl)s2)cs1	none
COc1ccc(OCCNC(=O)c2ccc(C)cc2)cc1	aSyn UTR act -79
O=c1[nH]c2ccccc2cc1-c1nnn(-c2ccc(F)cc2)n1	aSyn UTR act -103
COCCNc1c(-c2ccc(OC)cc2)nc2ccc(Cl)cn12	aSyn UTR act -117
O=[N+]([O-])c1ccccc1N/N=C/c1c[nH]c2ccccc12	aSyn UTR act -105
COc1cccc(C=Nc2ccccc2C(=O)Nc2ccccc2)c1O	aSyn UTR act -70.9
Clc1ccc(-n2nnc(-c3cccnc3Cl)n2)cc1Cl	aSyn UTR act -109
Cc1cc(NC(=O)c2coc(=O)c(Br)c2)ccc1C(C)C	aSyn UTR act -75
COc1ccc(-c2nnc(-c3ccc(C)cc3)o2)cc1	aSyn UTR act -103
O=C(N/N=C/c1ccccc1O)c1cccc(C(F)(F)F)c1	none
Cc1csc(NC(=O)CCCc2cccs2)n1	aSyn UTR act -77
COc1ccc(/C=C/C(=O)N2CCCc3ccccc32)cc1	aSyn UTR act -93.0
COc1ccc(-c2coc3cc(OC(=O)N4CCOCC4)ccc3c2=O)cc1	aSyn UTR act -67.2
CCCCOc1ccc(-c2ncc([N+](=O)[O-])cn2)cc1	aSyn UTR act -133
COC(=O)Nc1nc(C)c(C(=O)c2ccccc2)s1	aSyn UTR act -105
CCCCOc1ccc(C(=O)N2CCCCCC2)cc1	aSyn UTR act -80
CCOc1ccc(-n2c(SCC(=O)Nc3ccc(Br)cc3)nc3n[nH]c(C)c3c2=N)cc1	none
CCCCCCCCCCCCCCCC[N+](C)(C)CC	none
O=C(Nc1ccc(-n2ccc(C(F)(F)F)n2)cc1)c1cccs1	aSyn UTR act -176
CC(C)OC(=O)c1ccc(NC(=O)c2ccccc2)cc1	aSyn UTR act -78
C=CCc1ccc(OCCn2cccc2C=O)c(OC)c1	aSyn UTR act -140
CNC[C@@H](Cc1ccccc1)NC[C@@H](CC1CCCCC1)NCCCc1ccccc1	none
CC(=O)c1cccc(NC(=O)COC(=O)c2ccccc2C)c1	aSyn UTR act -101.2
CC(=O)NC(c1ccco1)c1ccc2cccnc2c1O (configuration not stated)	none
O=c1[nH]c(-c2ccccn2)nc2ccccc12	aSyn UTR act -96
CCc1ccccc1NC(=O)c1cc(-c2cccc(O)c2)on1	aSyn UTR act -81
Cc1cc(C(=O)CN2C(=O)NC3(CCCCC3)C2=O)c(C)n1C	aSyn UTR act -69
N/C(=N\OC(=O)c1cccc(C(F)(F)F)c1)c1cnccn1	aSyn UTR act -81
O=C(NCCCO)c1cc2c(cn1)[nH]c1ccccc12	aSyn UTR act -104
C=C[C@@]1(C)CC(=O)[C@]2(O)[C@@]3(C)[C@@H](O)CCC(C)(C)[C@@H]3[C@H](O)[C@H](OC(C)=O)[C@@]2(C)O1	none
Cn1c(N/N=C/c2cc3ccccc3nc2Cl)nc2ccccc21	aSyn UTR act -127
CCc1ccc(-c2csc(NC(=O)COC(=O)CCc3nc4ccccc4s3)n2)cc1	aSyn UTR act -109
COc1cccc(NC(=O)c2ccc3snnc3c2)c1	aSyn UTR act -105
O=C(Nc1ccc2c3c(cccc13)CC2)c1ccco1	aSyn UTR act -65
C/C(=C\c1ccccc1)C(=O)Nc1ccc(Cl)cn1	aSyn UTR act -180
O=C(Nc1ccc(-c2ccc([N+](=O)[O-])cc2)cc1)c1ccccc1F	aSyn UTR act -69
O=C(Nc1nc2nccc(-c3ccccc3)n2n1)c1ccccc1	aSyn UTR act -82.8
Fc1ccc(/C=N/Nc2ccccn2)cc1	aSyn UTR act -120
